# The supplement of paper PMC5940239
# Tests used:
# [1] = test system: Madurella mycetomatis MM55; settings: 7 days
# [2] = test system: Madurella mycetomatis MM55; test: IC90; higher = less potent; settings: 7 days
# [3] = test system: Madurella mycetomatis MM55; test: percent growth relative to solvent control; higher = less inhibition, active = 20 or less; settings: 100 µM; 7 days
Compound,IC50 [1] [µM],IC90 [2] [µM],percent growth [3]
Cc1nnc(NCc2cccc(Cl)c2)c2ccccc12,29.1,62.8,-0.336% (active)
FC(F)(F)c1cc(NCCc2ccccc2)nc(-c2ccccn2)n1,55.5,91.1,-0.699% (active)
CCC(Sc1nc2ccccc2o1)C(=O)Nc1nccs1 (configuration not stated),37.1,56.5,0.757% (active)
CC1=Nc2ccc(Cl)cc2C(O)(c2ccc(C)cc2)N1CCN1CCCCC1 (configuration not stated),49.3,92.3,2.85% (active)
c1ccc(-c2[nH]c3ccccc3c2C(c2ccccn2)N2CCCC2)cc1 (configuration not stated),34.8,94.6,5.96% (active)
c1ccc(-c2nc(NC3CCCCC3)cc(C3CC3)n2)nc1,10.3,18.8,2.69% (active)
COc1cc2ncnc(NC3CCN(Cc4ccccc4)CC3)c2cc1OC,66.6,92.3,-1.64% (active)
c1ccc(Oc2ccc(-c3cc(N4CCOCC4)[nH]n3)cc2)cc1,56.9,95.2,5.11% (active)
COc1ccc(OC(C)C(=O)Nc2ccc(Cl)cc2C)cc1 (configuration not stated),26.9,54.5,0.806% (active)
Nc1nc2ccc(-c3cncc(Oc4ccc(F)cc4)c3)cc2[nH]1,40.7,85.8,-2.72% (active)
O=C(c1ccc(NCCO)cc1)C1C[C@H]1c1ccc(Cl)cc1 (some centres not stated),12.2,38,4.06% (active)
Cc1cccc(-c2nc(Nc3ccncn3)c3sccc3n2)n1,35.2,88.1,1.77% (active)
CNCCC(Oc1ccc(C(F)(F)F)cc1)c1ccccc1 (configuration not stated),10.1,18.6,1.78% (active)
COc1ccc(-c2cnc3ccc(N4CCCC4)nn23)cc1OC,64,92.7,0.205% (active)
